Reference: the supplement of paper PMC11732987, “Enantioselective OTUD7B fragment discovery through chemoproteomics screening and high-throughput optimisation” (Communications Chemistry, 2025)

What was measured:
Assay in all cases: log2 ratio of Biotin-Ahx-Ub-VS probe labelling (fragment/DMSO); higher = less target engagement (more negative = stronger competition), active = hit call of the paper (q ≤ 0.05, log2 ratio ≤ -1)
Details in all cases: compound concentration: 200 uM; treatment time: 3 h
USP34 = USP34 (UniProt Q70CQ2)
USP34, sequence (Q70CQ2 whole entry, the tested form may be a part): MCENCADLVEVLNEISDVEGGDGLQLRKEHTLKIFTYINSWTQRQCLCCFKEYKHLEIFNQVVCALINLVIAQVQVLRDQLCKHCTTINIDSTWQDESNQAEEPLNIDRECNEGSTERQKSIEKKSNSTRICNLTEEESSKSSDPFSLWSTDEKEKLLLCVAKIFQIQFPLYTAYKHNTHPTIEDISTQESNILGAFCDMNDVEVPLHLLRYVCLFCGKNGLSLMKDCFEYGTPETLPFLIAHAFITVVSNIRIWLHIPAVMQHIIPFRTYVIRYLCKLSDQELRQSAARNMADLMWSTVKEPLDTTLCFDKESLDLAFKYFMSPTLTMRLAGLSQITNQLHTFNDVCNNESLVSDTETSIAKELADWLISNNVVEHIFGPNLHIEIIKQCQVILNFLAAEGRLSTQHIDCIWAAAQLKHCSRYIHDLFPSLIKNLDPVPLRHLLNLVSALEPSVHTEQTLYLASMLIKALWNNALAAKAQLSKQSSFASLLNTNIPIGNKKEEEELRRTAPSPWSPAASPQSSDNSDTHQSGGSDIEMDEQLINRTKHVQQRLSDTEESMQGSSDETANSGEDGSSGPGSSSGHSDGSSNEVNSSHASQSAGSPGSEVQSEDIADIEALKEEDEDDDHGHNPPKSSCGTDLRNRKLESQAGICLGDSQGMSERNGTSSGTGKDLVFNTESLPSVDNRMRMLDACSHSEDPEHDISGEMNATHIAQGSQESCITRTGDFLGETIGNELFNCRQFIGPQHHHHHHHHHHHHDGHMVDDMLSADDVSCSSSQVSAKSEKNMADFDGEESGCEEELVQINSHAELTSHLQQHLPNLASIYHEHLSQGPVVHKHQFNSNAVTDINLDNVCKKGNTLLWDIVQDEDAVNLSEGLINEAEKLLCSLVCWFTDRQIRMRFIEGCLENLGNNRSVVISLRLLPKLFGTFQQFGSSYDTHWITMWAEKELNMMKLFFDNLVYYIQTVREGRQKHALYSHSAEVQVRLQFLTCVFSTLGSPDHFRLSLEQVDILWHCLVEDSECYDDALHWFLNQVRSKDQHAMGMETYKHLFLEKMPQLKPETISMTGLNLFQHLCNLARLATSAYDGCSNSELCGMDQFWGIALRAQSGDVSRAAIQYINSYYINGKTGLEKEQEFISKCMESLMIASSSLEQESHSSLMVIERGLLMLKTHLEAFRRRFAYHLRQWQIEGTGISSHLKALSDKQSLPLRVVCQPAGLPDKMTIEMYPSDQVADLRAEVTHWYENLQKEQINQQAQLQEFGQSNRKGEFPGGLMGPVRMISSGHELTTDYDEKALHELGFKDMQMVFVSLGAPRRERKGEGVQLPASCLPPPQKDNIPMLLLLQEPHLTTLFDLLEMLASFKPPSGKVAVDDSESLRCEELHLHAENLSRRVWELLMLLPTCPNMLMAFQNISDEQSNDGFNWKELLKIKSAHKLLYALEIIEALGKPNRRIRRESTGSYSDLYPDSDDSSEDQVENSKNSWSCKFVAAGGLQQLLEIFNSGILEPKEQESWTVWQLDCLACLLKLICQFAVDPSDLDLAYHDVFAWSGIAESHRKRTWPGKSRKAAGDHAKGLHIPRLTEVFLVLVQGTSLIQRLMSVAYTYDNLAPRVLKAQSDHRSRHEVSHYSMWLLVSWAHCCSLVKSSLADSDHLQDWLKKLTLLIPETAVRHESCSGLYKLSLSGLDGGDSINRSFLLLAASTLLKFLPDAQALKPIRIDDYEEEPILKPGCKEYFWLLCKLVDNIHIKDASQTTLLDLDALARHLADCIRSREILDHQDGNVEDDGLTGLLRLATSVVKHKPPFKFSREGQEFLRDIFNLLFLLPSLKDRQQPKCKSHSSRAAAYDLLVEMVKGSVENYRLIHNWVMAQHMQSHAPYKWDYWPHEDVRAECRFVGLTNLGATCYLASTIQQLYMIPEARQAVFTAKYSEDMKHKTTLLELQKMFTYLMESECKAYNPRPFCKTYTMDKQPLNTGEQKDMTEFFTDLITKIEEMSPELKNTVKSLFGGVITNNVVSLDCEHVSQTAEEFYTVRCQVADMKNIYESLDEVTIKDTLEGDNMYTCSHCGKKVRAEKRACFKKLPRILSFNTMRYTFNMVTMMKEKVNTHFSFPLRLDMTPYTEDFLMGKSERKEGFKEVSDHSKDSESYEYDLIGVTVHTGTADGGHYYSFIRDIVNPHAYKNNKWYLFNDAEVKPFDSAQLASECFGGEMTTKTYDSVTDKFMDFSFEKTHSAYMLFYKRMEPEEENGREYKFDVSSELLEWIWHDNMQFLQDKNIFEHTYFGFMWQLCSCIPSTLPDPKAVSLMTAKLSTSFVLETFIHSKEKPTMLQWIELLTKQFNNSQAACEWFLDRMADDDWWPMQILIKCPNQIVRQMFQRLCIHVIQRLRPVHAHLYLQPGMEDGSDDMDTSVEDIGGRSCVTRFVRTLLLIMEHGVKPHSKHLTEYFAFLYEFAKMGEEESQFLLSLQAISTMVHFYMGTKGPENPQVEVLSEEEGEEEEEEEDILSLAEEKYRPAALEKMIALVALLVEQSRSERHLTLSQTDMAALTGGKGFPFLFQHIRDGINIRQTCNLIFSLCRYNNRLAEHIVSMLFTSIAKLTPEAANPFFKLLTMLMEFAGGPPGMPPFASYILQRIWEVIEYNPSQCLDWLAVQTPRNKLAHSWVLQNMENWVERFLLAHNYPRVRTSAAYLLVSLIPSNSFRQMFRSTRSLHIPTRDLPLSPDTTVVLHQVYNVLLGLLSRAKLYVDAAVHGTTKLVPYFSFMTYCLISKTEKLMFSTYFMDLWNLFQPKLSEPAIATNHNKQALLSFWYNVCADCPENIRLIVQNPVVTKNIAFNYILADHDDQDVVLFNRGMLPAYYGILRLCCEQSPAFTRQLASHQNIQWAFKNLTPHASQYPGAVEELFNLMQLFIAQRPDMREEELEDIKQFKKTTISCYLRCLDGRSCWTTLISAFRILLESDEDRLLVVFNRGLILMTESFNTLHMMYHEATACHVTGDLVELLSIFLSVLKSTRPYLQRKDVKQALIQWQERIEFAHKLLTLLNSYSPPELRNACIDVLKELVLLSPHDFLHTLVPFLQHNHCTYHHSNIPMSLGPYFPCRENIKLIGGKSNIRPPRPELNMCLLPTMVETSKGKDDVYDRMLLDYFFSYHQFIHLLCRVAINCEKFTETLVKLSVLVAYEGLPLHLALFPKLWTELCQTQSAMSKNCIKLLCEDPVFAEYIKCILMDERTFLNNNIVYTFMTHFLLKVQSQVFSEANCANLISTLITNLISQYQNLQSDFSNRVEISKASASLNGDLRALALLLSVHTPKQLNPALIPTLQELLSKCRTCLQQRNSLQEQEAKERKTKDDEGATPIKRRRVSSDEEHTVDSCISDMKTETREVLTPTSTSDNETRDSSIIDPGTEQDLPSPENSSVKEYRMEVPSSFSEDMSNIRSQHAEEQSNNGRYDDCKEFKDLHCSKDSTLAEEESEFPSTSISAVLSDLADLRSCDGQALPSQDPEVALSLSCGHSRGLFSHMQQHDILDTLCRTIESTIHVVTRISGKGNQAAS
Procedure, shortened: (§1)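 Fragment (200 µM) or vehicle was incubated for 3 h with triplicate HEK293T lysate samples of 495 µg, which were then treated with Biotin-Ahx-Ub-VS at 0.5 µM final for 1 h. Labelled DUBs were enriched on NeutrAvidin, digested with LysC and trypsin, and analysed by diaPASEF LC-MS/MS. Values are average log2 fragment/vehicle ratios from an unpaired t-test on global-median-normalised Spectronaut label-free quantities, using proteins with ≥2 unique peptides.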

USP36 = biological target: T1, USP36 (UniProt Q9P275)
T1 sequence (whole entry): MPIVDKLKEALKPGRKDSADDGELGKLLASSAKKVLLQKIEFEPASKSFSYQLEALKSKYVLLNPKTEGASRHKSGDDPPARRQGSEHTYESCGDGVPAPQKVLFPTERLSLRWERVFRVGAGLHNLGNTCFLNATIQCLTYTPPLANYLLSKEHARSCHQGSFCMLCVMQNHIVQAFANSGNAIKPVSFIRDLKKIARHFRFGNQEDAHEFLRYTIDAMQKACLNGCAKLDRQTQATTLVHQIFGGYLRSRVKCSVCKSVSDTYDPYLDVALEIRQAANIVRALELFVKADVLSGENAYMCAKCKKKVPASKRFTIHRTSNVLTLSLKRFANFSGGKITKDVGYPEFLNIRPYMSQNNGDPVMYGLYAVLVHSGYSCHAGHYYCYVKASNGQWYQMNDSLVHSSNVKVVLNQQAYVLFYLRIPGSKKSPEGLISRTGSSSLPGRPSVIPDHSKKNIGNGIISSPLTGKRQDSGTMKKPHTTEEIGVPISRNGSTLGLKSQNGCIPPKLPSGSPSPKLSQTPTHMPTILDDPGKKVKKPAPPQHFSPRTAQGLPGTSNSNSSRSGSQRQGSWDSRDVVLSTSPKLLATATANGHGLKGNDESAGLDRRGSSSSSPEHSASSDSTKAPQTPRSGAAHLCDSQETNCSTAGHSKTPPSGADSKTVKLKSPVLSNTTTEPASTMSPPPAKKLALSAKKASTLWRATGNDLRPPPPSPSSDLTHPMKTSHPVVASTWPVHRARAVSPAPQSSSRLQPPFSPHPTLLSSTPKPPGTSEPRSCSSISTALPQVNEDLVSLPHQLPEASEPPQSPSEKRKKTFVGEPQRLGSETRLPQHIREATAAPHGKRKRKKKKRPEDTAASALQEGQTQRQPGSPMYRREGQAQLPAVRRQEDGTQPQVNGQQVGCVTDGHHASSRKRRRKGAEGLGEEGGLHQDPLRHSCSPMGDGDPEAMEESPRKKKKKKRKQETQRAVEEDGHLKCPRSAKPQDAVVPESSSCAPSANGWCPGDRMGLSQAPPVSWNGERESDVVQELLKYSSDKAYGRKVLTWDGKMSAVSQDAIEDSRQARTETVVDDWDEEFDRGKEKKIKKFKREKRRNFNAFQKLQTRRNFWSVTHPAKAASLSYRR
Procedure, shortened: as §1

USP38 = biological target: T2, USP38 (UniProt Q8NB14)
T2 sequence (whole entry): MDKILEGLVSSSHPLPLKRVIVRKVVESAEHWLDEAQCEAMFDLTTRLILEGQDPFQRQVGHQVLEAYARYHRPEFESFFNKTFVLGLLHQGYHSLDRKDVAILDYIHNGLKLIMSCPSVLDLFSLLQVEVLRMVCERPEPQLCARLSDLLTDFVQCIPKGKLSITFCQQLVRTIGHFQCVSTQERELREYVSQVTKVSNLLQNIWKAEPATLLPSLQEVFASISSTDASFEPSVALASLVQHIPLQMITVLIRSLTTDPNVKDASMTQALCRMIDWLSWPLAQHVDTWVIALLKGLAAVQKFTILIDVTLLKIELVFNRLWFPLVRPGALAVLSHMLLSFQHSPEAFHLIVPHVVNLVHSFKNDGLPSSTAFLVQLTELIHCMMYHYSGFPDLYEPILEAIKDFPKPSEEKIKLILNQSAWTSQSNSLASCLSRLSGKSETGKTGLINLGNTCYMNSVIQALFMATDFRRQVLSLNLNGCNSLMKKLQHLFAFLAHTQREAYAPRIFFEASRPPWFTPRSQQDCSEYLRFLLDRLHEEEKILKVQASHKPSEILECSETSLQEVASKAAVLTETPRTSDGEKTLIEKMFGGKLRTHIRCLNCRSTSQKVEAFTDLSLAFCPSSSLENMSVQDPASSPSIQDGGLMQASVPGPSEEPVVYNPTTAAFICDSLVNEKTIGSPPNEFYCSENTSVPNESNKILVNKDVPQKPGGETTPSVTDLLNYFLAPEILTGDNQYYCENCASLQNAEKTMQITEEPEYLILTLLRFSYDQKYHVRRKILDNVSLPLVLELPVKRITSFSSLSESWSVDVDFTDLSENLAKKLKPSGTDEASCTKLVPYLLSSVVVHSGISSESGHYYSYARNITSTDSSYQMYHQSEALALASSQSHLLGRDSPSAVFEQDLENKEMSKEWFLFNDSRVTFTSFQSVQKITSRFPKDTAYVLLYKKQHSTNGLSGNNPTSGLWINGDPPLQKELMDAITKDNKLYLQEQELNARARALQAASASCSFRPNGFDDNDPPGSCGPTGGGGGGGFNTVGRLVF
Procedure, shortened: as §1

USP39 = biological target: T3, USP39 (UniProt Q53GS9)
T3 sequence (whole entry): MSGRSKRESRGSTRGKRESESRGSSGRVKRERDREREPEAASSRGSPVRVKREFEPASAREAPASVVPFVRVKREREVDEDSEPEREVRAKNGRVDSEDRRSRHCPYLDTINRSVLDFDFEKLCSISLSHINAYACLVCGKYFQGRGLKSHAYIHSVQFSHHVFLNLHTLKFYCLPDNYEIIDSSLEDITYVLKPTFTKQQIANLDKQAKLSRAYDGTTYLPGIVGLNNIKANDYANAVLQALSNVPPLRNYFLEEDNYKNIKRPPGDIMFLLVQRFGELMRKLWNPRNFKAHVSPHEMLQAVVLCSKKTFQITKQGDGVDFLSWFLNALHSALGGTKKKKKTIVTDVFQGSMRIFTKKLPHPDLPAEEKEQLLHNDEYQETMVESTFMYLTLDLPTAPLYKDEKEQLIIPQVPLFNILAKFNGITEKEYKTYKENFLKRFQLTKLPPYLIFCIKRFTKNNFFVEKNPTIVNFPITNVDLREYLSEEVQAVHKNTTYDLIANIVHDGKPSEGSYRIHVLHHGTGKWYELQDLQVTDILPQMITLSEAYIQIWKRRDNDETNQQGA
Procedure, shortened: as §1

USP4 = biological target: T4, USP4 (UniProt Q13107)
T4 sequence (whole entry): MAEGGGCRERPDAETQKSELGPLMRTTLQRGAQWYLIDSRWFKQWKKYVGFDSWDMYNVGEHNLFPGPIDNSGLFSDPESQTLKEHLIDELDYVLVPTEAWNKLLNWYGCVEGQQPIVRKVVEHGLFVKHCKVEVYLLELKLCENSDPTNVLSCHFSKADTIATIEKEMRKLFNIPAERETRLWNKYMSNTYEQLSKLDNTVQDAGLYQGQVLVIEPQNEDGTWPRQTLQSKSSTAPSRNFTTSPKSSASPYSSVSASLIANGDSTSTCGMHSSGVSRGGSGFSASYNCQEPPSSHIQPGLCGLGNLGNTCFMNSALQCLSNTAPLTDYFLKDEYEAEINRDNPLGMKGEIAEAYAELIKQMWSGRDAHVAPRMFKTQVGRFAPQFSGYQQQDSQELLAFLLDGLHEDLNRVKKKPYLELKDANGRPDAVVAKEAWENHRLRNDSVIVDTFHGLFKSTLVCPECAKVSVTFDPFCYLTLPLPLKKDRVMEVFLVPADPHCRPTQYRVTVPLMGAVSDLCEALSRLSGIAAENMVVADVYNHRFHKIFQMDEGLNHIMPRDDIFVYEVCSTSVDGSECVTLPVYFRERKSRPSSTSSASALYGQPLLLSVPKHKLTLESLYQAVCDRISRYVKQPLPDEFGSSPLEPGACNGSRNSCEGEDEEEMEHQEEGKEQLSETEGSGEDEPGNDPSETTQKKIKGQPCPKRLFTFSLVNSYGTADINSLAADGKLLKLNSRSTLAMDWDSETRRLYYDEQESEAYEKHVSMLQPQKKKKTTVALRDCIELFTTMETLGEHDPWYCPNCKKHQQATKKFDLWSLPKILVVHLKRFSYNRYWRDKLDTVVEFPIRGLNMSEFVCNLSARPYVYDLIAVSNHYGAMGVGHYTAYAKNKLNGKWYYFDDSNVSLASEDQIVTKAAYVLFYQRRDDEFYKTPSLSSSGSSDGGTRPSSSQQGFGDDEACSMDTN
Procedure, shortened: as §1

Measured: log2 ratio of Biotin-Ahx-Ub-VS probe labelling

Cc1noc(C)c1CNC(=O)CCl
inactive: USP34 -0.584 | USP36 -0.32 | USP38 -0.547 | USP39 0.303 | USP4 -0.608
